Source: PubChem BioAssay
mHTT CaM bind: inhibitors of human mutant huntingtin-calmodulin interaction. P42858. AlphaScreen His-mHTT/GST-CaM binding, luminescence. inhibition, % at 15 µM. 190,000 compounds, 3.6% hits. AID 1671202
Pf apPOL inh: Pf-apPOL DNA polymerase inhibition | Recombinant Pf-apPOL, molecular beacon fluorescence, 1.5 h | 210,000 compounds, 0.25% hits | inhibition, % at 10 µM
A number is an active result; . = inactive; / = no result shown. Sampled rows, rich in hits. Any-hit rate of the full collection: about 3.6%. Cut-off read from the data, not from the text of the source: active = inhibition above about 50%; inactive = the rest.

SMILES	mHTT CaM bind	Pf apPOL inh
Cc1cc(C)c2c(c1)[nH]c1nnc(SCC(=O)N3CCN(c4ccccc4)CC3)nc12	74	.
OCCn1c(-c2ccc(Cl)c(Cl)c2)csc1=Nc1ccccc1	100	.
CCCNc1cc(N2CCC(CCC(=O)N3CCN(c4ccccn4)CC3)CC2)ncn1	.	.
Cc1ccc(C)c(C(=O)N2CCCN(Cc3nc(-c4cccc(F)c4)no3)CC2)c1	.	.
O=C1CC(c2ccc3c(c2)OCO3)Sc2nc(-c3ccccc3)nn21 (centres undefined)	.	.
CCC(C)NC(=O)C1CCN(c2ccc3c(c2)CCC3)C1=O (centres undefined)	.	.
CCOc1ccc(CN2CCc3nc(Nc4ccc5c(c4)OCO5)ncc3C2)cc1OC	.	.
CC(=O)N1CCc2sc(C(=O)N3CCN(c4cccc(Cl)c4)CC3)cc2C1	78.2	.
Cc1nc2c(-c3ccc(Cl)cc3)c(C)nn2c(N)c1-c1ccccc1	.	.
COc1cc(C=C2SC(=S)N(c3ccc(O)c(C(=O)O)c3)C2=O)ccc1O	54.3	.
Cc1ccc(O)c(N=Cc2ccc(Cl)c([N+](=O)[O-])c2)c1	.	.
Cc1ccc(C(=O)N2CCC(COc3ccc(C(=O)N4CCCC4)cc3)CC2)cc1C	.	.
CC(C)(Oc1ccc(Cl)cc1)C(=O)NCCc1ccccc1	.	.
Cc1cc(C(=O)N2CCCC2c2cccc(F)c2)on1 (centres undefined)	.	.
COc1ccc2oc(=Nc3ccc(O)cc3)c(C(N)=O)cc2c1	.	.
COc1ccc(C=C2Oc3c(ccc4c3CN(Cc3ccncc3)CO4)C2=O)c(OC)c1OC	.	.
Cc1cc2c(cc(C(=O)NCc3ccccn3)n2CC(C)C)s1	70	.
CSc1cccc(NC(=O)CN2CCC3(CC2)N=C(c2ccc(C)cc2)C(=O)N3)c1	.	.
O=C(CN1C(=O)C(c2ccccc2)=NC12CCCCC2)Nc1ccccc1	.	.
CC[N+]1(CC(O)COc2ccc(C(C)(C)CC(C)(C)C)cc2)CCCC1 (centres undefined)	84.0	.
Cn1c(=O)c2cn(-c3ccccc3Cl)cc2n(C)c1=O	.	.
O=C(CSc1nc2ccccc2o1)Nc1ccccc1[N+](=O)[O-]	55	.
Nc1ccc2[nH]c3c(c2c1)CCCC3	68	/
CCOc1ccc(C(c2c(C)[nH][nH]c2=O)c2c(C)[nH][nH]c2=O)cc1	.	.
COC(CNC(=O)CCCCCn1nnc2ccccc2c1=O)OC	.	.
SMILES	mHTT CaM bind	Pf apPOL inh
O=C(CN1CCC2(CC1)N=C(c1ccccc1)C(=O)N2)Nc1cc(F)ccc1F	.	.
O=[N+]([O-])c1ccc(C2Nc3c(O)cc(Cl)c([N+](=O)[O-])c3C3C=CCC32)cc1 (centres undefined)	92	.
COc1ccc(C2=NC3(CCCCC3)N(CC(=O)Nc3ccc(Cl)cc3)C2=O)cc1	.	.
CC1CCCCN1CCNC(=O)CN1CCN(C(=O)Nc2ccc(Cl)cc2)CC1=O (centres undefined)	.	.
O=C1CSC(c2cn(-c3ccccc3)nc2-c2ccccc2)N1Cc1cccnc1 (centres undefined)	.	.
Cc1cccnc1NC(c1ccc([N+](=O)[O-])cc1)c1ccc2cccnc2c1O (centres undefined)	100	.
CN1c2ccc(Cl)cc2C(=O)NC12CCN(C(=O)NCc1ccccc1)CC2	.	.
Cc1c(C(=O)NCc2ccccn2)oc2ccc(S(=O)(=O)N3CCOCC3)cc12	.	.
O=C(NC(/C=C/c1ccccc1)c1cc([N+](=O)[O-])c2cccnc2c1O)C1CCCCC1 (centres undefined)	.	.
O=C(c1ccc(F)cc1)N1CCC(CCNS(=O)(=O)c2cccc3cccnc23)CC1	.	.
Cc1c(C(=O)N2CCN(C)CC2)c(C2CC2)nn1-c1ccc(Cl)c(Cl)c1	56.4	.
COc1ccc(C(=O)Nc2nnc(C3CC(=O)N(c4ccc(F)cc4)C3)o2)cc1OC (centres undefined)	54	.
COCCC1CCN(C(=O)COc2ccc(OC)cc2)CC1	.	.
COc1cccc(C2Nc3ccccc3NC3=C2C(=O)CC(c2ccc(Cl)cc2)C3)c1OC (centres undefined)	80	.
O=[N+]([O-])c1ccc(S(=O)(=O)N2CCN(c3ccccn3)CC2)cc1	.	.
Cn1nc(COCc2ccc(Cl)cc2)c2c1CCN(C(=O)Nc1ccccc1)C2	.	.
CN(C)CCNC(=O)c1cn2cc(-c3ccc(F)c(Cl)c3)ccc2n1	93.3	.
COc1cc(C2Nc3cccc4cccc(c34)N2)cc(OC)c1OC	.	.
COc1cccc(-c2cc(C(=O)N3CCCC3c3c(C)noc3C)on2)c1 (centres undefined)	.	.
O=C(c1cccs1)N1CCCC(c2ccnc(Nc3cccc(F)c3)n2)C1 (centres undefined)	93	.
CCn1ccc2oc(C)c(C(=O)N3CCN(C4CCCCC4)CC3)c2c1=O	.	.
